# Source: PubChem BioAssay
# HTR5A ag – counter-screen for OPRM1-OPRD1 agonists: human HTR5A agonism | P47898 | HTR5A agonist assay, luminescence, cell-based | activation, % at 9.3 µM | 340,000 tested, 0.61% active | AID 504692; in the data active means activation mostly above about 9.5%, no sharp cut-off; inactive means mostly below about 7.6%;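 further: 0% = cells with vehicle only and 100% = reference agonist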
# MOR-DOR inv ag – inverse agonist of human OPRM1-OPRD1 heterodimerization | P35372+P41143 | cell-based MOR-DOR heterodimer luminescence, inverse agonism | inhibition, % at 9.3 µM | 340,000 tested, 0.21% active | AID 504357; in the data active means inhibition above about 22%, passing the limit was not always enough;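 further: 0% = cells with DMSO and 100% = wells without cells with DMSO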
# Target sequence (P35372 whole entry, looked up): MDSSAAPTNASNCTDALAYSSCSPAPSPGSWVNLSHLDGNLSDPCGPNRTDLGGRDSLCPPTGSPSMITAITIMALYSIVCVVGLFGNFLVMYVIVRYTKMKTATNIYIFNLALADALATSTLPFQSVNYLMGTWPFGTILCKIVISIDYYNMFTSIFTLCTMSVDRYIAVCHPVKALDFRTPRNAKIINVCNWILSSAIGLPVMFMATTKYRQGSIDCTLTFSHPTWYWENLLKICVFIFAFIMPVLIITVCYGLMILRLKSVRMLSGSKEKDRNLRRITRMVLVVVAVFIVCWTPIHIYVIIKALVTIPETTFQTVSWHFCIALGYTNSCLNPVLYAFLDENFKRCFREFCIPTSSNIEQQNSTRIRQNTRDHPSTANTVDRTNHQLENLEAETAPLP
# Target sequence (P41143 whole entry, looked up): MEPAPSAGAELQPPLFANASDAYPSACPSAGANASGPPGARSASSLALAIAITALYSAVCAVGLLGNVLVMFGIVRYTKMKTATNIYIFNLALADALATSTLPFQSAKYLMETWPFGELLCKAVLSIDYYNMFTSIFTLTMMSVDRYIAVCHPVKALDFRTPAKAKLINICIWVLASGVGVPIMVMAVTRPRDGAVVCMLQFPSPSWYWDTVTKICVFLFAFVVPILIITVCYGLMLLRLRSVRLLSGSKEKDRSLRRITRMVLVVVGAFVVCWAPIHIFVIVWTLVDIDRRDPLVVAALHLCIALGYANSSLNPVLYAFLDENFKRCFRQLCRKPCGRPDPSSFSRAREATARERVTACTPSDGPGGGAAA
# MOR-DOR ag-1 – OPRM1-OPRD1 heterodimerization agonism; P35372+P41143; cells, luminescence; activation, % at 9.3 µM; 340,000 tested, 0.3% active; AID 504326;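 further: 0% = vehicle-treated cells and 100% = reference agonist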
# HTR5A inv ag – HTR5A inverse agonism, opioid heterodimer counter-screen | P47898 | HTR5A cell line, luminescence | inhibition, % at 9.3 µM | 340,000 tested, 0.083% active | AID 504634; in the data active means inhibition mostly above about 23%, no sharp cut-off; inactive means mostly below about 18%;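 further: 0% = cells with DMSO and 100% = no-cell wells with DMSO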
# V-ATPase pHluor – regulators of yeast V-ATPase proton transport; S. cerevisiae, pHLuorin cytosolic pH fluorescence; response, % at 10 µM; 350,000 tested, 0.37% active; AID 504577; in the data active means response mostly above about 7.3%, no sharp cut-off; inactive means mostly below about 5.4%; further: actives read high
# MIN6 prolif – inducers of beta-cell replication in MIN6 cells. proliferation, % at 10 µM. MIN6 cells proliferation, ATPlite luminescence, 48 h; cells starved in 0.2% serum; 100% = growth in 10% serum. AID 2380. 330,000 tested, 0.29% active;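 active means compounds whose signal lies at least 3.5 SD above the mean of all wells on their plate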;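 further: 0% = DMSO-treated cells in low-serum medium and 100% = 10% serum control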
# MOR-DOR ag-2 – opioid heterodimer agonism, HTR5A counter-screen; shares compounds with HTR5A ag; 800 tested, 13% active; activation, % at 9.3 µM; U2OS counter-screen cells, complementation luminescence, 3 h; AID 504913
# HTR5A ag confirm – confirmation of human HTR5A agonists; shares compounds with HTR5A ag; HTR5A agonist cell assay, luminescence; activation, % at 9.3 µM; 800 tested, 17% active; in the data active means activation above about 17%;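 further: 0% = cells with vehicle only and 100% = full reference agonist response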
# * hit, by the source's call; x = not tested or not shown; ! = repeats disagree. An excerpt weighted towards active compounds, which were near 1.7% of everything screened. Unless noted, no stated cut-off is given here; in the data, active means activation above about 18%; inactive means the rest.
SMILES,HTR5A ag,MOR-DOR inv ag,MOR-DOR ag-1,HTR5A inv ag,V-ATPase pHluor,MIN6 prolif,MOR-DOR ag-2,HTR5A ag confirm
COc1ccc(Cl)cc1NC(=O)NCc1ccccn1,17*,13,-2,-41,-6,-3,11,0
CCn1c(N2CCN(C(=O)C34CC5CC(CC(C5)C3)C4)CC2)nc2ccccc21,31*,-4,1,-109,-1,-2,159*,-4
COc1ccc2c(c1)C=C([C@@H]1C[C@H]3CN(c4ccccc4)C(=O)[C@]34CCCN14)CO2,-2,11,-2,3,0,3,x,x
Cc1ccc(S(=O)(=O)Nc2ccccc2-c2ccccc2NS(=O)(=O)c2ccc(C)cc2)cc1,5,9,-2,-11,-3,-5,x,x
O=S(=O)(N/N=C\C=C\c1ccccc1)c1ccc(Cl)cc1,28*,-43,8,-106,1,-3,4,43*
COc1ccc([C@@H]2C[C@@H](c3ccccc3)Oc3cc(C)cc(C)c32)cc1,25*,1,0,-68,2,-7,3,2
Cc1cc(-c2ccccc2C(=O)NC2CCCCC2)on1,15*,-14,3,-8,-6,-1,6,2
O=C1NCCCC1C(=O)Nc1cccc(C(F)(F)F)c1 (stereo not drawn),22*,12,-3,-52,-9,5,2,1
Cc1ccc(N(CC(=O)NCc2ccco2)C(=O)CCC(=O)Nc2nccs2)cc1C,-1,-1,0,14,4,0,x,x
COc1cc(O)c(C(CCN2CCCCC2)c2ccc(N(C)C)cc2)c(OC)c1 (stereo not drawn),26*,-3,1,-76,1,-4,45*,-5
CCCc1cc(=O)oc2cc(OCC(=O)NCCc3c[nH]c4ccccc34)ccc12,19*,-67,13,5,2,-1,226*,56*
CC1(C)CC(=O)c2cc(C(=O)Nn3cnnc3)c(=O)n(-c3ccccc3)c2C1,-6,12,-2,14,-2,-3,x,x
O=C1C(c2c(O)[nH]c3ccccc23)=Nc2ccccc21,-5,13,-2,-7,5,-5,x,x
CC1CCC(C(C)C)C(OC(=O)Cn2c(-c3ccc(Br)cc3)[n+](C)c3ccccc32)C1 (stereo not drawn),17*,-9,2,-43,1,-7,50*!,4
FC(F)(F)c1cnc(NNC(=S)Nc2ccccc2)c(Cl)c1,x,x,x,x,0,x,x,x
Cc1cccc(/C=N/NC(=O)c2ccc(NC(=O)c3ccc(F)cc3)cc2)n1,21*,-101,12,-64,1,1,3,-1
O=C(CN(Cc1ccc(F)cc1)C(=O)CCC(=O)Nc1nccs1)NCc1ccc(F)cc1,-2,3,0,6,4,6,x,x
COc1cccc(CNC(=O)CCc2nnc3ccc(NCCCN4CCCC4=O)nn23)c1,17*,-8,2,-16,7,-4,0,0
O=C(O)/C=C/C(=O)Nc1ccc(C2(c3ccc(NC(=O)/C=C/C(=O)O)cc3)c3ccccc3-c3ccccc32)cc1,26*,-10,2,-100,-4,0,4,-1
O=[N+]([O-])c1ccc(Sc2ccccn2)nc1,5,6,-1,21,-3,0,x,x
Cc1c(C)n(CCc2c[nH]c3ccccc23)ccc1=O,-2,-8,2,6,2,0,x,x
O=C(NCc1ccccc1)c1ccc(CS(=O)(=O)Cc2ccccc2F)o1,0,15,-3,10,-2,0,x,x
CCCCCCCCCCOC(=O)Cn1c(COc2ccccc2)[n+](C)c2ccccc21,15*,-55,10,-60,0,-5,15,10
CN(C)c1cccc(C(=O)NNC(=O)/C=C/c2cccs2)c1,1,15,-4,-3,1,-6,x,x
CC(C)C[C@H](NC(=O)N1CC(=O)Nc2ccccc21)C(=O)N[C@@H](Cc1c[nH]c2ccccc12)C(=O)O,40*,16,-3,-1,-3,1,0,-2
